According to the supplement of paper PMC11732987, “Enantioselective OTUD7B fragment discovery through chemoproteomics screening and high-throughput optimisation” (Communications Chemistry, 2025):

Tests used:
Assay in all cases: log2 ratio of Biotin-Ahx-Ub-VS probe labelling (fragment/DMSO); higher = less target engagement (more negative = stronger competition), active = hit call of the paper (q ≤ 0.05, log2 ratio ≤ -1)
Details in all cases: compound concentration: 200 uM; treatment time: 3 h
USP34 = USP34 (UniProt Q70CQ2)
USP34, sequence (Q70CQ2 whole entry, the tested form may be a part): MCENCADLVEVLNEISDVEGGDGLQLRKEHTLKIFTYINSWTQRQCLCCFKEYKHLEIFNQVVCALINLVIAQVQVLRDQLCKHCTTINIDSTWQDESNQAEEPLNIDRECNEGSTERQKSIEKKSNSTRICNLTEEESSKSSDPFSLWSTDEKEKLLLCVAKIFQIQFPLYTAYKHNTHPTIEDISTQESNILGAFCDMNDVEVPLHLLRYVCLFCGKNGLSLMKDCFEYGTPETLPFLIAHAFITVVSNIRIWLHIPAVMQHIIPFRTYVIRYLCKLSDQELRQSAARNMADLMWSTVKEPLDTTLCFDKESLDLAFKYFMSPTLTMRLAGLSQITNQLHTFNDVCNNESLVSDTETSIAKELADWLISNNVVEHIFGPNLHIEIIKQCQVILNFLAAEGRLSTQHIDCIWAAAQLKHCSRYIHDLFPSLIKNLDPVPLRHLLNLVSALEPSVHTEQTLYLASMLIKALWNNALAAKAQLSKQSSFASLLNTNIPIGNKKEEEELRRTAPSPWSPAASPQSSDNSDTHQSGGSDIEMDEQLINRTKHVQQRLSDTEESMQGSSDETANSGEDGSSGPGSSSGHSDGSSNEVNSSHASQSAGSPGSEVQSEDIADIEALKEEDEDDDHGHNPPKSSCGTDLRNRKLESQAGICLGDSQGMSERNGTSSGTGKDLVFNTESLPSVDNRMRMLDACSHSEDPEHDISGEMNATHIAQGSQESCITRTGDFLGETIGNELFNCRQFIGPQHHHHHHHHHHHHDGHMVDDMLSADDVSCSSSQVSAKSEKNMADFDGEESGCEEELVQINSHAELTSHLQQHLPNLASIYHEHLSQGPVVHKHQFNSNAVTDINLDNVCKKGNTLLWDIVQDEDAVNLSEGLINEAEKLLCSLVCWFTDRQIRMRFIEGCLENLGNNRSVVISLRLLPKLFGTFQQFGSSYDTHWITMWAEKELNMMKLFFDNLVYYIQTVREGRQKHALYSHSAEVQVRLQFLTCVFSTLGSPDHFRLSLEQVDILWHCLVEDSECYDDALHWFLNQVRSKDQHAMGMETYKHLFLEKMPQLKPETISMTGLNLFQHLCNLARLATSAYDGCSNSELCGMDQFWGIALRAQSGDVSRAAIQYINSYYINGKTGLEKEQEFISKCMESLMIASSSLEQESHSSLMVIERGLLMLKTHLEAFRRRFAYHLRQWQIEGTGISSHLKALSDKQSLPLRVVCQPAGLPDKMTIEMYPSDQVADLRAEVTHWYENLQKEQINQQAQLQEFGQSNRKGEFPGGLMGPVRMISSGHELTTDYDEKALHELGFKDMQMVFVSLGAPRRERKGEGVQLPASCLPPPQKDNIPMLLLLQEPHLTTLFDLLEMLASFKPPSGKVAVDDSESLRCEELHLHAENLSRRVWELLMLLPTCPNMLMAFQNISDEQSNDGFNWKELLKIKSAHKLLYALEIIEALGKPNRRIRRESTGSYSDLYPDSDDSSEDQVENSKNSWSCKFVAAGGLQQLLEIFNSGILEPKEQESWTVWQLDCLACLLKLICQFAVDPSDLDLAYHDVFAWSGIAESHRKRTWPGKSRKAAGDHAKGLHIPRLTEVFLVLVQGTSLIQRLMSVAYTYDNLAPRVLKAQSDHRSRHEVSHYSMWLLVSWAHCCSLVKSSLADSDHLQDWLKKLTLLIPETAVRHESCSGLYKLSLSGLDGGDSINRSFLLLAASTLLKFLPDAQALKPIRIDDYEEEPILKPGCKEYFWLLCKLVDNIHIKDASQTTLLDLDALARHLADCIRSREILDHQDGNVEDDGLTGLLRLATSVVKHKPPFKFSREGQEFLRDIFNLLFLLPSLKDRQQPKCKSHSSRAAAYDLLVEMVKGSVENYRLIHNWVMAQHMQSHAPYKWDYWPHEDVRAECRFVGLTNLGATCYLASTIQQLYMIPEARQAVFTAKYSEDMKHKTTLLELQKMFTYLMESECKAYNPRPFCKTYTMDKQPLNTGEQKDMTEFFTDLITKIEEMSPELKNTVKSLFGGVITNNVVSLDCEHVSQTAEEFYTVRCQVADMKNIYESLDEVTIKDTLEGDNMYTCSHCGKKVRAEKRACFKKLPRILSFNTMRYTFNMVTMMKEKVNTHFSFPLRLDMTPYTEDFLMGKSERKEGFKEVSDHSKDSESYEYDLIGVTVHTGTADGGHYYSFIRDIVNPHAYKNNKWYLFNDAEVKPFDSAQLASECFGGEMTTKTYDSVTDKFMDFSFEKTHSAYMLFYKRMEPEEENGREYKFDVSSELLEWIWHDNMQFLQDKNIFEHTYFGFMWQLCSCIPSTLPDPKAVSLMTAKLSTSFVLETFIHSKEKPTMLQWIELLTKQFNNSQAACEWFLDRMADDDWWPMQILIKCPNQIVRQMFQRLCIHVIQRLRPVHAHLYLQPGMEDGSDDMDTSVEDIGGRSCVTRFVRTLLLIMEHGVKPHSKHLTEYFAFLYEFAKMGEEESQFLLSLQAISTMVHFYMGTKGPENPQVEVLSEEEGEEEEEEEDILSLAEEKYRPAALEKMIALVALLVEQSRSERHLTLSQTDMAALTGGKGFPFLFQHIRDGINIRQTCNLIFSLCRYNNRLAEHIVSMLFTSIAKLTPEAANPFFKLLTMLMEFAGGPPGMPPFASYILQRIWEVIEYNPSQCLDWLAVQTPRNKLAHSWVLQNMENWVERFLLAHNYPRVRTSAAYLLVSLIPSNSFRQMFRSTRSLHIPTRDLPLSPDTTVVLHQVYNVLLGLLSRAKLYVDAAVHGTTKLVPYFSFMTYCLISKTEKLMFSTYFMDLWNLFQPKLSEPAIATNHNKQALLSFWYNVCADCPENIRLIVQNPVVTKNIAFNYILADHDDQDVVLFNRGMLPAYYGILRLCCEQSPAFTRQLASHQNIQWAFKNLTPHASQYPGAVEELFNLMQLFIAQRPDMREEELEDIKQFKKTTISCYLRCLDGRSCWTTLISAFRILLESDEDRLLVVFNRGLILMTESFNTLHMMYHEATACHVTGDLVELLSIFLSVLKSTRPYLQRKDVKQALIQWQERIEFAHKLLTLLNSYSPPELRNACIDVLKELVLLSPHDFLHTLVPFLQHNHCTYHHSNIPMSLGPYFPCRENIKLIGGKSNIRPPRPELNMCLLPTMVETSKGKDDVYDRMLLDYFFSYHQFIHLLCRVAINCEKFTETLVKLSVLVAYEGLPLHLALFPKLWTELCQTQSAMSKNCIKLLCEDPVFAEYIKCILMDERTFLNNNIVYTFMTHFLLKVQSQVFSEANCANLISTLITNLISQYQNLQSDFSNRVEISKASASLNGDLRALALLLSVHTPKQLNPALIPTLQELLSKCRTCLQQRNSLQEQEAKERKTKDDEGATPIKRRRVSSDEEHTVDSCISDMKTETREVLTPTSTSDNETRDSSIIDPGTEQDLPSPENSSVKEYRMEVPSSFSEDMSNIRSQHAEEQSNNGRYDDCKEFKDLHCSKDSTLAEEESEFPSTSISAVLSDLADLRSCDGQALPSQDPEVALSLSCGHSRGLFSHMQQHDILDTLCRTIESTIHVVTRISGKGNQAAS
Method in brief: (§1)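 Triplicate samples of HEK293T lysate, 495 µg each, received fragment at 200 µM or vehicle for 3 h, followed by Biotin-Ahx-Ub-VS (0.5 µM final) for 1 h. After NeutrAvidin enrichment of labelled DUBs and LysC/trypsin digestion, peptides were run by diaPASEF LC-MS/MS. The values are average log2 fragment/vehicle ratios from global-median-normalised Spectronaut label-free quantities, tested by unpaired t-test on proteins having ≥2 unique peptides.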

USP36 = molecular target: T1, USP36 (UniProt Q9P275)
T1 sequence (whole entry): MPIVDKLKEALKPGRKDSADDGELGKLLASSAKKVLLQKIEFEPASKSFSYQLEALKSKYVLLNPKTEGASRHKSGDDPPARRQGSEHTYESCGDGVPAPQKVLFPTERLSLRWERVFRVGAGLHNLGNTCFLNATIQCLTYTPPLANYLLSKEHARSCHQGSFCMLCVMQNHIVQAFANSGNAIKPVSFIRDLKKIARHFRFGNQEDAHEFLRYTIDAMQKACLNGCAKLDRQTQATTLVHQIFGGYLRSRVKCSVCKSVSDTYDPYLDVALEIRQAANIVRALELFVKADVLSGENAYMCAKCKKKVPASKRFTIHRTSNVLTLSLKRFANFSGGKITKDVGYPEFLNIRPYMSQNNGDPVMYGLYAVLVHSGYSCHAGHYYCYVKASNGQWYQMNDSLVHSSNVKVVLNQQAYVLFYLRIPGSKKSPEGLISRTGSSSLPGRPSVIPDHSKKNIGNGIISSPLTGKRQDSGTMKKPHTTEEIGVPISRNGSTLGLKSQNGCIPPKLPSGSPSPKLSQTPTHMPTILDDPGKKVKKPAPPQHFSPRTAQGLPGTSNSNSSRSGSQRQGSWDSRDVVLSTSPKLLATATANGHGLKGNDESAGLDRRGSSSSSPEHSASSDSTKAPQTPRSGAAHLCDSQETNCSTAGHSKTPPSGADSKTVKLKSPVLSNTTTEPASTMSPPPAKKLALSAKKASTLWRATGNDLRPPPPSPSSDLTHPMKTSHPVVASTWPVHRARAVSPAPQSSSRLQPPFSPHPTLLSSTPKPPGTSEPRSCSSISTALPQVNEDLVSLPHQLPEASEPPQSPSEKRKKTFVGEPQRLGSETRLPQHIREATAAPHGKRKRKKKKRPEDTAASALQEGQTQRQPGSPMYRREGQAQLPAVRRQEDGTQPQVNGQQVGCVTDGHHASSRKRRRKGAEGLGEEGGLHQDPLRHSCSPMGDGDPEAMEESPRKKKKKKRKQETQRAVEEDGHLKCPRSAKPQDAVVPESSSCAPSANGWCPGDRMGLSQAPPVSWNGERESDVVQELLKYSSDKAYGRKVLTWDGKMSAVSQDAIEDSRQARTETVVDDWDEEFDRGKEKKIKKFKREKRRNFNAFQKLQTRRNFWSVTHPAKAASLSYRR
Method in brief: as §1

USP38 = molecular target: T2, USP38 (UniProt Q8NB14)
T2 sequence (whole entry): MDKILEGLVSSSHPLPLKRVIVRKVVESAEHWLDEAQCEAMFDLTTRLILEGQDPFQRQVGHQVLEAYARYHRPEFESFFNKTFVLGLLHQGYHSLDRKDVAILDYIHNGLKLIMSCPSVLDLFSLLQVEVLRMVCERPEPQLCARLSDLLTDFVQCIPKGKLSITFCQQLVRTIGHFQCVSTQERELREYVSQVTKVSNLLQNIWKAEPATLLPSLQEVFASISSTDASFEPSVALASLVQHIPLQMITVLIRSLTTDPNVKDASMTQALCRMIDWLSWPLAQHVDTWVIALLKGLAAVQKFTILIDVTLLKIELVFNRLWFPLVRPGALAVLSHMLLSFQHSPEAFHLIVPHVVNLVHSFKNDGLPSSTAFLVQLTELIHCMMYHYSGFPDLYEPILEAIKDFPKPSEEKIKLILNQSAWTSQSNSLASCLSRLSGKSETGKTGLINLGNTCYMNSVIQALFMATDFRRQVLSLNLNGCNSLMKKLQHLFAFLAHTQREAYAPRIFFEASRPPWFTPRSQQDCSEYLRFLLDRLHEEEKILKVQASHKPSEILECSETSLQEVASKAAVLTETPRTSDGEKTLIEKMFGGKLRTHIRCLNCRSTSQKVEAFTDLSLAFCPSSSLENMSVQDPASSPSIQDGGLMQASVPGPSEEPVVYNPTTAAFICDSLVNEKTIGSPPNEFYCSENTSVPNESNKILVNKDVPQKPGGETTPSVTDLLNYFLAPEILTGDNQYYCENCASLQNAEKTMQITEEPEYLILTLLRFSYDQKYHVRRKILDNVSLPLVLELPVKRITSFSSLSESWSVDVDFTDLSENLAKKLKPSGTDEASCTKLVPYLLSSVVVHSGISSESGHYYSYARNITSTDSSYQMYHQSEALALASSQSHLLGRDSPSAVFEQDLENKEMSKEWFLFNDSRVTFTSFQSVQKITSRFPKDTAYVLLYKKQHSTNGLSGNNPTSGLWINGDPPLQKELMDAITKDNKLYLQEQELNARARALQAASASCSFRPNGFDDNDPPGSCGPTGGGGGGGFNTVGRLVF
Method in brief: as §1

USP39 = molecular target: T3, USP39 (UniProt Q53GS9)
T3 sequence (whole entry): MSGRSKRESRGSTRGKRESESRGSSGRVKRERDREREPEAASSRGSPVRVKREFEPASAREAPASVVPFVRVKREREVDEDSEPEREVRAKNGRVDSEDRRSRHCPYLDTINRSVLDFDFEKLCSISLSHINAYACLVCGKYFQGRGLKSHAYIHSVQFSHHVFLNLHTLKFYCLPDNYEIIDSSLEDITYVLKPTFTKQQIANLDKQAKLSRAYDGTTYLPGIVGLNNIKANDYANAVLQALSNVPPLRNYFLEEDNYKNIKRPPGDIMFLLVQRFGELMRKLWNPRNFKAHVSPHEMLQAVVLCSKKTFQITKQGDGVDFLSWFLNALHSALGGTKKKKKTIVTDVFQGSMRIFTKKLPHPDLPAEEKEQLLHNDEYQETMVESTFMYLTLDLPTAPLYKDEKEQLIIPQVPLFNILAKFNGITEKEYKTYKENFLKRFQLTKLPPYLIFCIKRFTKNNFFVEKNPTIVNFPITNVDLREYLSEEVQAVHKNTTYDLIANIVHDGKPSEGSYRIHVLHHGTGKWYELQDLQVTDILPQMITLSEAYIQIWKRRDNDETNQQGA
Method in brief: as §1

USP4 = molecular target: T4, USP4 (UniProt Q13107)
T4 sequence (whole entry): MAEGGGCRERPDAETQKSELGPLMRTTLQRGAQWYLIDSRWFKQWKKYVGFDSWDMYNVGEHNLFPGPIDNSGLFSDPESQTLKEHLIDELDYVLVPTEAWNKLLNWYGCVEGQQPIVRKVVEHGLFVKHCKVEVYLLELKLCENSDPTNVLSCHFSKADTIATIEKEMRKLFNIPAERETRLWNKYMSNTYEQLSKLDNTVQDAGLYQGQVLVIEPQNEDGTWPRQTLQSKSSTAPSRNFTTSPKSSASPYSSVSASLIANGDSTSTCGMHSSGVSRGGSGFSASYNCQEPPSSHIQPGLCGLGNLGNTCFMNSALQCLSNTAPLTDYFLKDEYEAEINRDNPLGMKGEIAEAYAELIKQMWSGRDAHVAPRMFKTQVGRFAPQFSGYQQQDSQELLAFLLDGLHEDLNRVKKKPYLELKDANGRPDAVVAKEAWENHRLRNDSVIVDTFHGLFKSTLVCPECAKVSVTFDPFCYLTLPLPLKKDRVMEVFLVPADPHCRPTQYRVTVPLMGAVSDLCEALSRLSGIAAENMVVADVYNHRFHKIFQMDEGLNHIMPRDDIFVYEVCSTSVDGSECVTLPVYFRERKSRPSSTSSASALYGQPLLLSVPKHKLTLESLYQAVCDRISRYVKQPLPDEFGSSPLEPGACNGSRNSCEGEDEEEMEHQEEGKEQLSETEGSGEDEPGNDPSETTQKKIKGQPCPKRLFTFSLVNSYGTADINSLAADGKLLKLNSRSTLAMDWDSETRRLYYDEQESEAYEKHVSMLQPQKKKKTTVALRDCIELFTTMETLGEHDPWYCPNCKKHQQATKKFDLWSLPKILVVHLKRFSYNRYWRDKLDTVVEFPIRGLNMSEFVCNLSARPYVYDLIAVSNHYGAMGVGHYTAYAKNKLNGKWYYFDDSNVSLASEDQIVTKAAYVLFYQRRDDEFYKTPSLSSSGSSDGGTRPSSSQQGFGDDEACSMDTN
Method in brief: as §1

Measured: log2 ratio of Biotin-Ahx-Ub-VS probe labelling

O=C(CCl)Nc1ccc(N2CCCC2=O)cc1
inactive: USP34 0.0377 | USP36 0.2 | USP38 0.147 | USP39 -0.106 | USP4 0.0532
